Hit rate of the full screen: of about 370,000 compounds, about 4,800 (1.3%) were called active.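 How the source made its calls: active means inhibition above about 21% made by adding two undisclosed values (limit read from the data); inactive means the rest.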 Many of the other results were omitted from the sample, so actives are more common in it than they were.
These molecules were tested against Protein arginine N-methyltransferase 1 (Homo sapiens) (UniProt Q99873) (assay: human PRMT1 activity-probe blockers – biochemical, fluorescence polarization, primary screen (AID 652257)). Details: recombinant PRMT1, activity-based probe fluorescence polarization; at 2.79 µM; active compounds read high.
Sequence of Protein arginine N-methyltransferase 1 (Homo sapiens) (Q99873 whole entry, looked up): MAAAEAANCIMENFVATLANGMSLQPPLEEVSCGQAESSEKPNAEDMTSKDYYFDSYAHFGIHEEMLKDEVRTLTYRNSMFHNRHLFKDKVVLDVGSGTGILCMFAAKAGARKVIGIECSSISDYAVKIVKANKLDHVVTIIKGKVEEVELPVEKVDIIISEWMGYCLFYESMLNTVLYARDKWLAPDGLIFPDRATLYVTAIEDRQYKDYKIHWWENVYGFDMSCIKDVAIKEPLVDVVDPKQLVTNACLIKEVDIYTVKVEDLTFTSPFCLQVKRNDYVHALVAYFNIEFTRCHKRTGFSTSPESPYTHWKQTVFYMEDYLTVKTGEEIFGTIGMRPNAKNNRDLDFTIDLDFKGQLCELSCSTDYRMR
For `O=C(CCCCCN1C(=O)C2C3C=CC(C3)C2C1=O)Nc1ccccn1` (stereo unspecified), the inhibition was -1.78% (inactive).
For `NNC(=O)c1oc2nc(-c3ccccc3)cc(-c3ccco3)c2c1N`, the inhibition was -3.39% (inactive).
In the case of `COc1ccc(N2CCN(CCNS(=O)(=O)c3ccc([N+](=O)[O-])cc3)CC2)cc1`, the inhibition is reported as -4.73% (inactive).
`COC(=O)c1ccc(SCc2ccccc2)nc1` was tested, and the inhibition was 1.13% (inactive).
In the case of `O=C(/C=C/c1cccc(C(F)(F)F)c1)N1CCN(c2ccccn2)CC1`, the inhibition is reported as 3.3% (inactive).
In the case of `COc1cc(-c2nnn(CC(=O)NCc3ccccc3)n2)cc(OC)c1OC`, the inhibition is reported as 2.73% (inactive).
In the case of `CC(C(=O)Nc1ccc(O)c(C(=O)O)c1)N1C(=O)/C(=C/c2cccs2)SC1=S` (stereo unspecified), the inhibition is reported as 26.4% (active).
For `O=C(CCC(=O)N1CCN(S(=O)(=O)c2ccccc2)CC1)NC1CCCc2ccccc21` (stereo unspecified), the inhibition was 2.87% (inactive).
For `COc1ccc(C2NC(=O)C(=O)/C2=C(\O)c2ccc(Cl)cc2)cc1OC` (stereo unspecified), the inhibition was 1.92% (inactive).
For `C=CCN(Cc1ccc2c(c1)OCO2)C(C#CC1CC1)C(C)(C)C` (stereo unspecified), the inhibition was 1.88% (inactive).
For `COC(=O)Nc1nc2ccc(C(=O)C3CC3)cc2[nH]1`, the inhibition was -5.37% (inactive).
For `O=C(/C=C/c1ccc([N+](=O)[O-])o1)NNC(=O)c1ccc(F)cc1`, the inhibition was 5.67% (inactive).
With `O=C1/C(=C/c2cccs2)SC(=S)N1C1CCS(=O)(=O)C1` (stereo unspecified) the inhibition was 0.87% (inactive).
For `COCCNC(=O)C(c1ccc(C)cc1)N(C(=O)CCC(=O)Nc1ccccn1)c1cccc(C)c1` (stereo unspecified), the inhibition was -0.11% (inactive).
For `O=C1Nc2ccccc2C1=NN=Cc1ccco1`, the inhibition was -4.47% (inactive).
In the case of `O=[N+]([O-])c1ccc(NC(=S)N2CCN(c3ccccn3)CC2)cc1`, the inhibition is reported as -0.91% (inactive).
`O=C(COC(=O)Cn1[nH]c(=O)c2ccccc2c1=O)Nc1ncc(Cl)cc1Cl` was tested, and the inhibition was -0.63% (inactive).
In the case of `CN(C)[C@H]1CCN(c2cccc3c2S(=O)(=O)N2CC[C@H](C2)O3)C1`, the inhibition is reported as 0.28% (inactive).
With `COc1ccc(CN2C/C(=C/c3ccccc3)N3C(=O)C[C@@H](c4ccccc4)N=C23)c(OC)c1` the inhibition was 0.52% (inactive).
For `CCCCNC(=O)C[C@@H]1C(=O)N(CCc2ccc(Cl)cc2)C2=CCCC[C@]21C(=O)OCC`, the inhibition was -4.44% (inactive).
In the case of `COC(=O)[C@]12C[C@H](CC(=O)NCc3ccccc3)C(=O)N(CCc3ccc(OC)c(OC)c3)C1=C[C@H](C(C)(C)C)O[C@@H]2C`, the inhibition is reported as -1.11% (inactive).
With `O=c1ccc2c(-c3ccccc3S(=O)(=O)O)c3ccc(O)c(O)c3oc-2c1O` the inhibition was 66.9% (active).
With `CC1(C(=O)NCc2ccc3c(c2)OCO3)CCN1CCc1ccccc1` (stereo unspecified) the inhibition was -4.72% (inactive).
For `O=C(Nc1cccc(F)c1)c1coc(=O)c(Br)c1`, the inhibition was 5.43% (inactive).
With `CCOC(=O)C(NC(=O)CC(C)C)(Nc1sc2c(c1C(N)=O)CCCC2)C(F)(F)F` (stereo unspecified) the inhibition was 0.14% (inactive).
For `Cc1c(NS(=O)(=O)c2cccc(C(=O)Nc3ccc(SC(F)F)cc3)c2)c(=O)n(-c2ccccc2)n1C`, the inhibition was 21.1% (active).
With `O=C(O)c1ccccc1CSc1nc2ccccc2s1` the inhibition was 40.8% (active).
With `COc1ccc(Cl)cc1C(=O)NNC(=S)NC(=O)/C=C/c1ccco1` the inhibition was -3.9% (inactive).
`COC(=O)c1ccc(NCc2cc(O)ccc2O)cc1` was tested, and the inhibition was 28.5% (active).
With `O=[N+]([O-])/C=C/c1ccc2c(ccn2Cc2ccccc2)c1` the inhibition was 24.4% (active).
For `O=C(NCCc1c[nH]c2ccccc12)OCc1cn(-c2c(F)cccc2F)nn1`, the inhibition was 0.52% (inactive).
`O=C(CSc1nc2c(c(=O)[nH]1)CCCC2)N1CCCCC1` was tested, and the inhibition was -3.61% (inactive).
`O=C(CNC(=O)c1ccccc1)OC(C(=O)Nc1cc([N+](=O)[O-])ccc1F)c1ccccc1` (stereo unspecified) was tested, and the inhibition was -5.95% (inactive).
`Cc1ccc(-n2nc(-c3ccco3)cc2C(=O)NCc2cccnc2)cc1` was tested, and the inhibition was 35.6% (active).
`N=c1c2c3c(sc2nc2n1CCCCC2)CCCC3` was tested, and the inhibition was -1.83% (inactive).
`C=CCSc1nnc(N2C(=O)C(O)=C(C(=O)c3ccco3)C2c2ccc(F)cc2)s1` (stereo unspecified) was tested, and the inhibition was 14.8% (inactive).
`CCCCNC(=O)C[C@H]1C(=O)N(Cc2ccc(OC)cc2)C2=CCCC[C@@]21C(=O)OCC` was tested, and the inhibition was 2.73% (inactive).
In the case of `O=c1[nH]c2c(c(=O)n1-c1ccccc1)CCO2`, the inhibition is reported as 3.18% (inactive).
In the case of `Cc1ccc(OCc2nnc(SC/C=C/c3ccccc3)n2Cc2ccco2)cc1`, the inhibition is reported as -0.38% (inactive).
With `COc1ccccc1-n1c(-c2cc(-c3ccco3)[nH]n2)n[nH]c1=S` the inhibition was 35.1% (active).
`CC(C)(C)OC(=O)NCCc1ccccc1/C=C/S(=O)(=O)NCc1ccc(F)cc1` was tested, and the inhibition was 0.24% (inactive).
`C=CCN1C(=O)[C@H](CC(=O)N2CCN(C(=O)OCC)CC2)[C@@]2(C(=O)OCC)CCCC=C12` was tested, and the inhibition was 0.65% (inactive).
`COc1cccc(N2C(=O)CC(N3CCc4ccccc4C3)C2=O)c1` (stereo unspecified) was tested, and the inhibition was 4.88% (inactive).
With `N#CC1=C(N)Oc2[nH]c(=S)[nH]c(=O)c2C12C(=O)Nc1ccccc12` (stereo unspecified) the inhibition was 37.2% (active).
In the case of `COC(=O)C12C=C3CC(c4ccccc4)=C3C(=O)N1Cc1[nH]c3ccccc3c1C2` (stereo unspecified), the inhibition is reported as -2.05% (inactive).
`CCCNC(=O)NCc1ccc(N2CCCC2=O)cc1` was tested, and the inhibition was 0.33% (inactive).
With `O=C(Cn1cnc2ccccc21)N/N=C/c1ccco1` the inhibition was -1.39% (inactive).
`CCN(CC)S(=O)(=O)c1cccc(NC(=O)c2ccc(S(=O)(=O)N3CCCC3)cc2)c1` was tested, and the inhibition was 2.8% (inactive).
`CCc1ccc(NC2Nc3cc(C)nn3S2)cc1` (stereo unspecified) was tested, and the inhibition was 30.6% (active).
In the case of `C=CCN1[C@@H](Cc2ccccc2)COc2cccc(N3CCSCC3)c2S1(=O)=O`, the inhibition is reported as 2.18% (inactive).
With `O=C(O)c1c(NC(=O)N2CCCC2)sc2c1CCCC2` the inhibition was 4.25% (inactive).
In the case of `Cc1ccc(C(NC(=O)N2CCCC2)C(Cl)(Cl)Cl)cc1F` (stereo unspecified), the inhibition is reported as -0.94% (inactive).
For `CC(C)CNC(=O)COC(=O)/C=C/c1ccco1`, the inhibition was 3.56% (inactive).
For `COc1cccc(NC(=O)CN(C)C(=O)c2cc(Cl)nc3ccccc23)c1`, the inhibition was -4.52% (inactive).
For `CC(C)(C)OC(=O)NCc1cc(F)ccc1/C=C/S(=O)(=O)NCCc1ccccc1`, the inhibition was -0.49% (inactive).
With `Cc1nn(C)cc1N1C(=O)c2cccc3c(N)ccc(c23)C1=O` the inhibition was 165% (active).

Reference: PubChem BioAssay AID652257 (The Scripps Research Institute Molecular Screening Center, 2013)
